TDP1 cell CPT: qHTS for Inhibitors of human tyrosyl-DNA phosphodiesterase 1 (TDP1): qHTS in cells in presence of CPT; chicken DT40 Tdp1-/-;hTDP1 cells + 20 nM CPT, ATP luminescence, 48 h; Potency, µM (top dose mostly 46.2 µM), usual class: inhibitors; 420,000 compounds, 12% hits; also: nearly all actives have a fitted effect of over 55% in size
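Chicken DT40 Tdp1-/- cells complemented with human TDP1, 400 cells/well, exposed to compounds plus 20 nM camptothecin for at least 48 h at 37 C; viability read as ATP content by CellTiter-Glo luminescence.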
HT1080 IDH1KD tx: qHTS for induction of synthetic lethality in tumor cells producing 2HG: qHTS for the HT-1080-IDH1KD cell line | HT-1080 IDH1 knockdown viability, ATP luminescence, 48 h | Potency, µM (series often up to 46.1 µM), usual class: cytotoxic | 360,000 compounds, 2% hits | AID 686971, 2013
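IDH1KD HT-1080 cells, 750/well, RPMI + 5% FBS; compound pinned after 2 h settling; 48 h, 37 °C; CellTiter-Glo luminescence; % activity normalised to DMSO and no-cell wells; curves fitted, classed by r2 and efficacy.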
TDP1 cell noCPT: qHTS for Inhibitors of human tyrosyl-DNA phosphodiesterase 1 (TDP1): qHTS in cells in absence of CPT. DT40 Tdp1-/- hTDP1 cells, no CPT, ATP luminescence, 48 h. Potency, µM (highest dose often 46.2 µM), hits mostly inhibitors. 420,000 compounds, 15% hits. AID 686978, 2013; also: nearly all actives have a fitted effect of over 55% in size
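A cellular qHTS used chicken DT40 cells lacking endogenous Tdp1 but carrying stably transfected human TDP1. Compounds were applied without camptothecin, and cell growth kinetics were judged by ATP-dependent luminescence after ≥48 hr.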
HT1080NT lethal: qHTS for induction of synthetic lethality in tumor cells producing 2HG: qHTS for the HT-1080-NT fibrosarcoma cell line | HT-1080-NT fibrosarcoma viability, CellTiter-Glo ATP luminescence, 48 h | Potency, µM (top dose mostly 46.1 µM), actives largely listed as cytotoxic | 360,000 compounds, 1.6% hits | AID 686970, 2013;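 also: NT is the 2HG producing partner of a matched IDH1 knockdown line; nearly all actives have a fitted effect of over 55% in size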
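Luminescent CellTiter-Glo readout after 48 hours of compound exposure at 37 degrees C defined viability of HT-1080-NT cells. Activity was normalized to DMSO wells and cell-free media wells; concentration-response curves were fitted and assigned curve classes.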
uPA surface inh: qHTS for Inhibitors of Cell Surface uPA Generation; cell surface uPA generation assay, qHTS; Potency, µM (doses to about 38.3 µM), actives largely listed as inhibitors; 330,000 compounds, 0.31% hits; active = well fitted inhibition curve with a large enough effect; inconclusive = small, poorly fitted or top-dose-only effect; inactive = no such curve, though single readings can be large or run the other way; tested in mouse RAW 264.7 cells; also: nearly all actives have a fitted effect of over 55% in size
IL-1B inflam inh: qHTS for Inhibitors of Inflammasome Signaling: IL-1-beta AlphaLISA Primary Screen. activity change, % at 57.5 µM. 360,000 compounds, 4.7% hits. THP-1 LPS/ATP IL-1B secretion, AlphaLISA, 16 h; active compounds read low; in the data active = activity change below about -50%; inconclusive = mostly about -30% to -49%
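THP-1 cells pretreated 1 hr with compounds (up to 57.5 uM final), then stimulated with LPS (250 ng/mL final) plus ATP (1.25 mM final); secreted IL-1B measured by AlphaLISA after 16 hr, decreased signal indicating inhibition.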
Large screens that a line does not name were inactive. Hits are enriched below; roughly 19% of the tested compounds scored in any of these assays. Unless noted, calls follow the shape of the dose curve; as a rule, active = well fitted curve in the direction sought with a large enough effect; inconclusive = small, poorly fitted or top-dose-only effect, or another doubt; inactive = no such curve, though single readings can be large; an effect the other way counts as inactive or inconclusive.

CCCOc1ccc(-c2nn(-c3ccccc3)cc2C2NC(=O)NC(C)=C2C(=O)OC)cc1 (configuration not stated)	TDP1 cell CPT inconclusive, TDP1 cell noCPT 16µM (no result: HT1080 IDH1KD tx, HT1080NT lethal, uPA surface inh, IL-1B inflam inh)
COc1cccc(-c2nn(-c3ccccc3)cc2CN(C)Cc2ccno2)c1	TDP1 cell CPT 20.6µM, TDP1 cell noCPT 20.6µM
COC(=O)c1c(C)[nH]c(C(=O)OC(C)C(=O)N(C)C2CCCCC2)c1C (configuration not stated)	TDP1 cell CPT inconclusive, TDP1 cell noCPT 16.4µM
O=C(CCNc1ccc(Cc2ccncc2)cc1)c1cccc([N+](=O)[O-])c1	TDP1 cell CPT 18µM, HT1080 IDH1KD tx inconclusive, TDP1 cell noCPT 16µM, IL-1B inflam inh -109
CC(C)Nc1ncnc2c1ncn2[C@H]1CN(Cc2ccc(-c3ccccc3)cc2)C[C@@H](CO)O1	TDP1 cell CPT 4.6µM, HT1080 IDH1KD tx inconclusive, TDP1 cell noCPT 5.2µM, HT1080NT lethal inconclusive (no result: uPA surface inh)
CCNC(=S)Nc1scc(-c2ccccc2)c1C(=O)OCC	TDP1 cell CPT inconclusive, TDP1 cell noCPT 23µM
CCc1cc2c(=O)c(-c3ccc4c(c3)OCO4)coc2c(CN(C)C)c1O	TDP1 cell CPT 2.06µM, TDP1 cell noCPT 3.66µM
CN(Cc1ccco1)S(=O)(=O)c1nnc(NC(=O)c2cccc(Cl)c2)s1	TDP1 cell CPT inconclusive, TDP1 cell noCPT inconclusive, HT1080NT lethal inconclusive
CCOC(=O)C1(NC(=O)C2(N3C(=O)c4ccccc4C3=O)CCCC2)CCCC1	none
COc1ccc(C(=O)OC(C)C(=O)NC(C)CCc2ccccc2)cc1OC (configuration not stated)	TDP1 cell noCPT inconclusive
N#Cc1ccccc1S(=O)(=O)N1CCN(C(=O)c2cn(-c3ccccc3)nc2-c2cccnc2)CC1	none
CC(=O)c1ccc(NC(=S)N2CCN(S(=O)(=O)c3ccc(F)cc3)CC2)cc1	none
CN(Cc1cn(C)nc1-c1cccc(Cl)c1)Cc1nccn1C	TDP1 cell CPT inconclusive, TDP1 cell noCPT inconclusive
CCCCN(CCO)c1ncnc2sc(-c3ccccc3)cc12	TDP1 cell CPT inconclusive, HT1080 IDH1KD tx inconclusive, TDP1 cell noCPT 16µM (no result: IL-1B inflam inh)
COc1cc2cc(C(c3nnnn3Cc3ccc(F)cc3)N3CCCCCC3)c(=O)[nH]c2cc1OC (configuration not stated)	HT1080 IDH1KD tx inconclusive, TDP1 cell noCPT inconclusive (no result: uPA surface inh)
OCCN1C2=NCCCN2c2ccccc21	none
CCCCn1nnnc1C(c1ccccc1)N1CCN(C)CC1 (configuration not stated)	none (no result: uPA surface inh)
COc1ccc(N=NC2C(=O)N(c3ccccc3)N=C2C)cc1 (configuration not stated)	none
O=C(NC1CCCC1)C(c1cccs1)N(Cc1ccco1)C(=O)Cn1nnc(-c2cccs2)n1 (configuration not stated)	TDP1 cell CPT 21µM, TDP1 cell noCPT inconclusive
O=C(CCCc1c[nH]c2ccccc12)N[C@@H](Cc1c[nH]c2ccccc12)C(=O)O	none
O=C(NN1CCOCC1)c1ccccc1	none
NC(=S)N=Nc1c(O)n(CCCl)c2ccc(Br)cc12	TDP1 cell CPT 16µM, TDP1 cell noCPT 23µM, IL-1B inflam inh -101
Cc1c(C(=O)O)sc2nc3n(c(=O)c12)CCCCC3	none
